Results filed as inconclusive are left out. A number with no mark means an inactive call. Active and inactive are the calls of the source. The call rests on the fitted dose curve; in most records, active means well fitted cell-killing curve with a large enough effect; inconclusive means small, poorly fitted or top-dose-only effect, or effect the other way; inactive means no such curve, though single readings can be large or run the other way.
What was measured:
[1] = Viability qHTS for spleen associated tyrosine kinase inhibitor (SYKi) naive MV4-11 cells (AID 1963823); further: nearly all actives have a fitted effect of over 40% in size
Summary of the method: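 SYK inhibitor-naive MV4-11 cells, 500 per well, exposed to compounds for 72 hr at 37 C, 5% CO2. Viability read as CellTiter-Glo luminescence after 10 min at room temperature.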

[2] = Viability qHTS for spleen associated tyrosine kinase inhibitor (SYKi) drug resistant MV4-11 cells (AID 1963824); further: nearly all actives have a fitted effect of over 35% in size
Summary of the method: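 SYK-inhibitor-resistant MV4-11 AML cells were seeded at 500 per well onto compound and cultured 72 hours (37 °C, 5% CO2). CellTiter-Glo was then added, and after 10 min at room temperature, luminescence gave viability.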
Potency means the concentration at half of the fitted maximal effect.

Structure (SMILES): C[C@@H]1C(=O)O[C@H]2[C@H](O)[C@@]34[C@@H]5OC(=O)[C@@]3(O[C@@H]3OC(=O)[C@@H](O)[C@@]34[C@H](C(C)(C)C)[C@H]5O)[C@@]12O
- Potency [1]: inactive
- Potency [2]: inactive

Structure (SMILES): Cc1cccc(NC(=O)N[C@H]2CN(C)c3ccccc3C(c3ccccc3)=N2)c1
- Potency [1]: 25.9 µM (active)

Structure (SMILES): C=CC(C)(O)CC/C=C(\C)C(=O)O[C@H]1[C@H](O)[C@@H](CO)O[C@@H](OC(=O)[C@]23CCC(C)(C)CC2C2=CCC4[C@@]5(C)CC[C@H](O[C@@H]6O[C@H](CO[C@@H]7OC[C@H](O)[C@H](O)[C@H]7O[C@@H]7OC[C@@H](O)[C@H](O)[C@H]7O)[C@@H](O)[C@H](O)[C@H]6O)C(C)(C)C5CC[C@@]4(C)[C@]2(C)CC3)[C@@H]1OC1OC(C)C(O[C@@H]2OC[C@@H](O)[C@H](O[C@@H]3OC[C@@H](O)[C@H](O)[C@H]3O)[C@H]2O)C(O)C1O (stereo not given in full)
- viability (% of control) [1]: 65.2% [at 9.25 µM]
- viability, % of control [2]: 77.8% [at 9.25 µM]

Structure (SMILES): CN1CCc2cc3c(cc2C1C1OC(=O)c2c1ccc1c2OCO1)OCO3 (stereo not given)
- Potency [1]: inactive
- Potency [2]: inactive

Structure (SMILES): COc1cc(CC(C)N)c(OC)cc1Br (stereo not given)
- Potency [1]: 12.7 µM (active)
- Potency [2]: 11.3 µM (active)

Structure (SMILES): CC(C)(NC(=O)[C@@H](N)Cc1ccc(O)cc1)C(=O)N[C@@H](Cc1cc2ccccc2[nH]1)C(=O)N[C@@H](Cc1ccccc1)C(=O)O
- Potency [1]: 3.35 µM (active)

Structure (SMILES): COCC1OC(=O)c2coc3c2C1(C)C1=C(C3=O)C2CCC(=O)C2(C)CC1O (stereo not given)
- Potency [1]: inactive
- Potency [2]: inactive

Structure (SMILES): CCC(C)(O)C1(C(=O)O)COC(=O)C1 (stereo not given)
- Potency [1]: inactive
- Potency [2]: inactive

Structure (SMILES): NC(=O)c1ncn2c1CN=C(c1ccccc1Br)c1cc(F)ccc1-2
- Potency [1]: 20.6 µM (active)
- Potency [2]: inactive

Structure (SMILES): CCCCCOc1cc2c(cc1-c1cc(/C=C/C(=O)O)ccc1O)C(C)(C)CCC2(C)C
- Potency [1]: 20.6 µM (active)

Structure (SMILES): CC[C@@H]1C[C@H]2CC[C@H](O2)[C@H](C)C(=O)O[C@@H](C)C[C@@H]2CC[C@@H](O2)[C@@H](C)C(=O)O[C@H](CC)C[C@H]2CC[C@H](O2)[C@H](C)C(=O)O[C@@H](C)C[C@@H]2CC[C@@H](O2)[C@@H](C)C(=O)O1
- Potency [1]: 0.0306 µM (active)
- Potency [2]: 0.0193 µM (active)

Structure (SMILES): N#CC(O[C@@H]1O[C@H](CO)[C@@H](O)[C@H](O)[C@H]1O)c1ccccc1 (stereo not given in full)
- Potency [1]: inactive

Structure (SMILES): N#CC(OC1OC(COC2OC(CO)C(O)C(O)C2O)C(O)C(O)C1O)c1ccccc1 (stereo not given)
- Potency [1]: inactive
- Potency [2]: inactive

Structure (SMILES): CC(C)(O)/C=C/C(=O)[C@](C)(O)[C@H]1[C@H](O)C[C@@]2(C)[C@@H]3CC=C4[C@@H](C[C@H](O)C(=O)C4(C)C)[C@]3(C)C(=O)C[C@]12C
- Potency [1]: 0.317 µM (active)

Structure (SMILES): CC(=O)O[C@@H]1[C@@H](O)[C@H]2O[C@@H]3C=C(C)[C@@H](O)C[C@]3(CO)[C@]1(C)[C@]21CO1
- Potency [1]: 0.321 µM (active)
- Potency [2]: 0.321 µM (active)

Structure (SMILES): C=C[C@H]1[C@H](O[C@@H]2O[C@H](CO)[C@@H](O)[C@H](O)[C@H]2O)OC=C2C(=O)OCC[C@H]21
- Potency [1]: inactive
- Potency [2]: inactive

Structure (SMILES): C=C1[C@@H](C)[C@H]2[C@H](Cc3ccccc3)NC(=O)[C@]23[C@H](OC(C)=O)/C=C/[C@](C)(O)C(=O)[C@@H](C)C/C=C/[C@H]3[C@@H]1O
- Potency [1]: 1.46 µM (active)
- Potency [2]: 0.731 µM (active)

Structure (SMILES): CC/C=C/C=C/C1(C)OC(OC)=C(C(=O)C2C(C)C(=O)c3cc(OC)c(O)c(O)c3C2(C)O)C1=O (stereo not given)
- Potency [1]: 10 µM (active)
- Potency [2]: 10 µM (active)

Structure (SMILES): COC1C(O)C(C)OC(OC2C(CO)O[C@@H](O[C@@H]3CC4CCC5C(CC[C@]6(C)[C@@H](C7=CC(=O)OC7)CC[C@]56O)[C@@]4(C)[C@H](OC(C)=O)C3)C(O)C2O)C1O (stereo not given in full)
- Potency [1]: 2.43 µM (active)
- Potency [2]: 1.09 µM (active)

Structure (SMILES): CC(=O)OC[C@]12C[C@H](OC(C)=O)C(C)=C[C@H]1O[C@@H]1[C@H](O)[C@@H](O)[C@@]2(C)[C@]12CO2
- Potency [1]: inactive
- Potency [2]: inactive

From PubChem BioAssay (NCATS)
